Assay outcomes as filed in PubChem.
POLI inh – qHTS for Inhibitors of Polymerase Iota; DNA polymerase iota (Homo sapiens), Q9UNA4; Pol iota fluorescent replication assay, 10 min; Potency, µM (titrated, usually from 115 µM), inactives show top-dose activity, negative = inhibition, hits mostly inhibitors; actives 1% (n = 390,000); AID 588590, 2011
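Pol iota at 10 nM preincubated 15 min with compounds at room temperature; reaction started with fluorescent substrate, 50 nM final. Fluorescence read kinetically at 0 and 10 min; buffer-only wells as negative control.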
FEN1 inh – qHTS Assay for the Inhibitors of Human Flap endonuclease 1 (FEN1); Recombinant FEN1 flap cleavage, fluorescence, 15 min; Potency, µM (series often up to 114 µM), inactives show at the highest dose activity change, negative = inhibition, actives largely listed as inhibitors; actives 0.35% (n = 390,000); AID 588795, 2011; also: % is scaled to controls: 0 for no effect and ±100 for the full control effect; nearly all actives have a fitted effect of over 65% in size
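Enzyme 10 nM, 15 min RT preincubation with compound; start with substrate 50 nM final; reads at 0 and 15 min; qHTS titration, four-parameter Hill fit.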
Pol kappa inh-1 – qHTS for Inhibitors of Polymerase Kappa; DNA polymerase kappa (Homo sapiens), Q9UBT6; purified Pol kappa, fluorescent DNA synthesis assay, 10 min; Potency, µM (series often up to 107 µM), without a hit: at the highest dose activity, negative = inhibition, actives largely listed as inhibitors; actives 0.53% (n = 400,000); AID 588579, 2011; also: % is scaled to controls: 0 for no effect and ±100 for the full control effect
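Readout: fluorescence, taken kinetically at 0 and 10 min. Conditions: 10 nM Pol kappa, 15 min RT compound preincubation, 50 nM substrate final. Controls: enzyme-free buffer wells.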
Pol beta inh – qHTS Assay for Inhibitors of DNA Polymerase Beta; Potency, µM (top dose mostly 114 µM), inactives show at the highest dose activity change, negative = inhibition, usual class: inhibitors; P06746; AID 485314, 2010; actives 1.3% (n = 340,000); Pol beta primer extension/strand displacement, fluorescence kinetic; also: % is scaled to controls: 0 for no effect and ±100 for the full control effect
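Preincubation: enzyme (10 nM) with compound, 15 min, RT. Reaction: substrate added to 50 nM final. Reads: 0 and 10 min. Analysis: normalized, Hill fit.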
Pol eta inh-1 – qHTS for Inhibitors of Polymerase Eta; DNA polymerase eta (Homo sapiens), Q9Y253; recombinant Pol eta, fluorescent DNA replication assay; Potency, µM (highest dose often 114 µM), for inactives: at the highest dose activity change, negative = inhibition, actives largely listed as inhibitors; actives 1.2% (n = 390,000); AID 588591, 2011; also: % is scaled to controls: 0 for no effect and ±100 for the full control effect
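Pol eta (10 nM) was preincubated with compounds for 15 min at room temperature, after which fluorescent replication substrate (50 nM final) was added to start the reaction. Fluorescence was read kinetically at 0 and 10 min.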
WRN inhibitor – qHTS for Inhibitors of WRN Helicase | Bifunctional 3'-5' exonuclease/ATP-dependent helicase WRN (Homo sapiens), Q14191 | WRN helicase unwinding, fluorescent forked duplex, kinetic | Potency, µM (titrated, usually from 114 µM), for the others: top-dose activity change, negative = inhibition, most hits filed as inhibitors | AID 651768, 2012 | actives 0.46% (n = 360,000); also: % is scaled to controls: 0 for no effect and ±100 for the full control effect; nearly all actives have a fitted effect of over 55% in size
Target sequence (Q14191 whole entry, looked up): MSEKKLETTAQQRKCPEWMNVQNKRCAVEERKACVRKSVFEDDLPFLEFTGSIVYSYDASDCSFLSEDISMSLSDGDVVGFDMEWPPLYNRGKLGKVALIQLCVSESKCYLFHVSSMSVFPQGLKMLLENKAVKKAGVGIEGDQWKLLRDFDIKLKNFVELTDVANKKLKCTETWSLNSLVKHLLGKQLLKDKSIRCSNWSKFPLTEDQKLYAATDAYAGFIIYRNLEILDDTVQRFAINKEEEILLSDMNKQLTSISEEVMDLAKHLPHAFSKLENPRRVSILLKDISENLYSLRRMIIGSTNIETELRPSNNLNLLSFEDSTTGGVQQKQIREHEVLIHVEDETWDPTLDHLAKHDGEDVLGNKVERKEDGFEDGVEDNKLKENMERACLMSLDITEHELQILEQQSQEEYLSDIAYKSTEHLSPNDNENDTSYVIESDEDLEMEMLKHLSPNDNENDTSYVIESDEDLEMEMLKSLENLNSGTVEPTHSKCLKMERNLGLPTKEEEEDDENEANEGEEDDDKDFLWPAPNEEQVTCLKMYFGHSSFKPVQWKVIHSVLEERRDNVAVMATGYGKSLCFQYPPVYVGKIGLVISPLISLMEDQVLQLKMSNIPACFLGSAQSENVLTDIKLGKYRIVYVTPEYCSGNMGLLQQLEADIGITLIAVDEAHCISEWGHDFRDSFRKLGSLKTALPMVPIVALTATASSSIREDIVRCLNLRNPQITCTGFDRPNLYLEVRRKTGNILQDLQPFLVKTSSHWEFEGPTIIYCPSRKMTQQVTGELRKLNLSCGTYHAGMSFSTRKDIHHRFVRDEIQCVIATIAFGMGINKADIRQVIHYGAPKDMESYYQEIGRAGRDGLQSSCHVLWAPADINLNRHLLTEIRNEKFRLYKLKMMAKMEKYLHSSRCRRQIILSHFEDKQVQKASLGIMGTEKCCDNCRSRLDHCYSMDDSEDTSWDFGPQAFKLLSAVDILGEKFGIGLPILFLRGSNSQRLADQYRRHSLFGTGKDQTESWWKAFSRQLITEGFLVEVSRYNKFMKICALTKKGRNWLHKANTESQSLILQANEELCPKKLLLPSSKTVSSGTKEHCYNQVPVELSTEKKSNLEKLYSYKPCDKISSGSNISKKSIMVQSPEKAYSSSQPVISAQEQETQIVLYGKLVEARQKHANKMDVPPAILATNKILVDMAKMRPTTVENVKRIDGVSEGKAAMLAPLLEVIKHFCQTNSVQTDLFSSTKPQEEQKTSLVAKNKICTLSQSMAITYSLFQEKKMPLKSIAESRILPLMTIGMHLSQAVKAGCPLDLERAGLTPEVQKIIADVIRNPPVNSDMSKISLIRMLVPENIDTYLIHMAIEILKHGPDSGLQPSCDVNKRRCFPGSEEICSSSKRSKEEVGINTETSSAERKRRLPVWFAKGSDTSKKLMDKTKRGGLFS
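Kinetic red-fluorescence monitoring (525/598 nm) tracks WRN helicase activity after 100 nM fluorophore-quencher forked duplex and 2 mM ATP are added to 20 nM enzyme pretreated 15 min at room temperature with compound.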
Pol kappa inh-2 – qHTS for Inhibitors of Polymerase Kappa: Confirmatory Assay for Cherry-picked Compounds; actives 76% (n = 920); purified Pol-kappa, fluorescent strand-displacement substrate; Potency, µM, hits mostly inhibitors; shares compounds with Pol eta inh-1
Pol eta inh-2 – qHTS for Inhibitors of Polymerase Eta: Confirmatory Assay for Cherry-picked Compounds. shares compounds with Pol eta inh-1. Pol eta primer extension, TAMRA/BHQ fluorescence, 10 min. Potency, µM, usual class: inhibitors. actives 64% (n = 2,600). AID 720502, 2013
Numbers without * were called inactive; ? = inconclusive; . = no result given; [ ] = dose if it differs, or a comment. Shown are actives, neighbours in structure and some others; about 2.4% of the full set was active somewhere. Calls follow the shape of the dose curve; as a rule, active = well fitted curve in the direction sought with a large enough effect; inconclusive = small, poorly fitted or top-dose-only effect, or another doubt; inactive = no such curve, though single readings can be large; an effect the other way counts as inactive or inconclusive. Potency is read from the fitted curve at half-maximal effect.

SMILES	POLI inh	FEN1 inh	Pol kappa inh-1	Pol beta inh	Pol eta inh-1	WRN inhibitor	Pol eta inh-2	others
O=C(OCc1ccccc1)[C@@H]1COC(c2ccc(Br)cc2)=N1	.	.	-14%	.	.	.	.
COc1ccccc1CCNC(=O)Cn1ccc2cc(S(=O)(=O)N3CCCC3)ccc21	25%	1%	-12%	3%	-7%	-14%	.
CCN(CC(=O)Nc1ccccc1C(F)(F)F)C(=O)CCc1nc2sc3c(c2c(=O)[nH]1)CCCC3	28µM*	-10%	?	.	16µM*	-3%[11.6 µM]	?
CCOc1ccc(NC(=O)Cn2nnc(C(=O)NCCc3ccccc3)c2N)cc1	?	4%	?	?	?	.	.	Pol kappa inh-2=?
O=[N+]([O-])c1ccc(O)c(C=Nc2ccc3c(c2)OCO3)c1	-9%	-3%	-11%	53%	-16%	-1%	.
CCOc1cc(/C=C2\N=C(SC)SC2=O)cc([N+](=O)[O-])c1OC(C)=O	?	50µM*	45µM*	22µM*	?	?	.	Pol kappa inh-2=84*
CCOc1ccc(-c2cc(C)n3nc(C(N)=O)cc3n2)cc1	28µM*	0%	-18%	?	22µM*	?	?
Cc1nc(N)sc1-c1csc(Nc2cccc(C(=O)O)c2)n1	11µM*	?	25µM*	?	40µM*	-13%[11.6 µM]	48*	Pol kappa inh-2=12*
CCCCCCCCCC(=O)NO	.	.	1%[19.4 µM]	.	.	.	.
Cc1c(C(=O)Nc2cccc(F)c2)oc2c1-c1nn(Cc3c(F)cccc3Cl)cc1CC2	21%	3%	4%	1%	89µM*	.	.	Pol kappa inh-2=47*
O=C(CSc1nc(-c2ccccc2)nc2ccc(F)cc12)Nc1cccc(C(=O)O)c1	?	?	-25%	?	79µM*	-21%	.	Pol kappa inh-2=?
COc1ccc(-n2c(=O)c(C)nc3cnc(Nc4ccccc4)nc32)cc1	.	.	-4%[60.1 µM]	.	.	.	.
CCCCN1CC[C@H]2C=CC[C@@H](C(=O)NCc3cccnc3)[C@H]2C1=O	18%	-4%	-9%	.	.	.	.
Cc1ccc(O)c(NC(=S)NC(=O)/C=C/c2ccco2)c1	20%	-1%	-9%	?	-1%	4%	.
Cc1cccc2cc(/C=N/NC(=O)c3ccccc3O)c(Cl)nc12	-14%	1%	-3%	28µM*	?	?	?
O=C(O)c1c(C(=O)O)c(-c2ccc(Cl)c(Cl)c2)n2c1CSC2	?	-26%	-45%	?	50µM*	-17%[11.6 µM]	.	Pol kappa inh-2=38*
COc1ccc2occ(CC(=O)Nc3ccc(S(=O)(=O)Nc4nc(C)cc(C)n4)cc3)c2c1	79µM*	?	?	28µM*	25µM*	.	?	Pol kappa inh-2=42*
CCn1cc(S(=O)(=O)c2cc(C)cc(C)c2)c(=O)c2cc(F)c(N3CCN(c4ccccc4)CC3)cc21	40%	-2%	7%	19%	-4%	.	.
Cn1nc2c(c1C(=O)O)CCCC2	?	1%	?	?	8.9µM*	-12%	27*
O=C(Nc1sc2c(c1C(=O)O)CCC2)C(=O)N1CCOCC1	?	9%	-7%	?	20µM*	-22%	?
O=S(=O)(Nc1c(S(=O)(=O)c2ccccc2)c2nc3ccccc3nc2n1C1CCCCC1)c1ccccc1	3.5µM*	-16%	-16%	3%	22µM*	-33%	.	Pol kappa inh-2=30*
Cc1cccc(CCn2c(=O)c3ccccc3n(Cc3cccc(F)c3)c2=O)c1	-11%	-14%	10%	0%	-9%	.	.
CCOC(=O)Cn1c(=O)n(C2CCCCC2)c2nc(-c3ccc(OCC)cc3)nc(C(N)=O)c21	?	17%	-6%[60.1 µM]	-2%	-7%	.	.
CC(=O)N1CCc2cc(S(=O)(=O)NC(Cc3ccccc3)C(=O)Nc3cccc(C)c3)ccc21 (centres undefined)	-3%	0%	-19%	-1%	-5%	.	.
Cc1ccc(C)c(NC(=O)CCNS(=O)(=O)c2ccc3[nH]c(=O)oc3c2)c1	-17%	6%	3%	11µM*	22µM*	-10%[11.6 µM]	?
SMILES	POLI inh	FEN1 inh	Pol kappa inh-1	Pol beta inh	Pol eta inh-1	WRN inhibitor	Pol eta inh-2	others
O=C(NCC(c1cccnc1)N1CCc2ccccc2C1)C(=O)Nc1ccc(F)cc1F (centres undefined)	-9%	28%	-16%	-6%	-21%	.	.
N#Cc1cc(C(=O)c2cc(F)ccc2O)cn(-c2nccs2)c1=O	?	?	?	18µM*	28µM*	?	?
Cc1cc(C(F)(F)F)nn1-c1nc(-c2ccccc2)cc(C(F)(F)F)n1	20%	-16%	-7%	-1%	-20%	.	.
CCN(CC)c1ccc(NC(=O)CSc2nc(C)cc(=O)[nH]2)cc1	?	-1%	-17%	4%	-5%	-3%	.
CN(CC(=O)NCCc1ccc(Cl)cc1)S(=O)(=O)c1ccc2c(c1)c(=O)n(C)c(=O)n2C	16%	-1%	11%	14%	?	8%	.
Cc1cc(C(=O)C(=O)Nc2nnc(C(C)C)s2)c(C)n1-c1ccccc1	11%	-8%	-4%	12%	40µM*	.	?	Pol kappa inh-2=21*
COc1ccc(CCNC(=O)C(=O)NCC(c2ccc3c(c2)OCO3)N2CCOCC2)cc1 (centres undefined)	?	10%	0%[60.1 µM]	-20%	-4%	.	.
Cc1ccc(-c2csc(NC(=O)c3ccno3)n2)cc1	?	4%	-24%	14µM*	45µM*	-25%[57.1 µM]	?
CN(C)c1ccc(-c2ccc(C3C4C=CCCC4(C)C(=O)N3Cc3ccccc3)c(F)c2)cc1 (centres undefined)	?	3%	?	.	.	.	.
CC(C)c1ccc2occ(CC(=O)Nc3ccccc3Cl)c2c1	3%	0%	-22%	1%	-9%	.	.
COc1ccc(OC)c(NC(=O)C2Cc3ccccc3CN2S(=O)(=O)c2ccc(F)cc2)c1 (centres undefined)	5%	8%	-4%	-29%	.	.	.
Cc1ccnc(NS(=O)(=O)c2ccc(NC(=O)c3cc(-c4ccccc4)nc4ccccc34)cc2)n1	-3%	-5%	-9%	28%	12%	?	.
O=C(O)c1ccc(CSc2n[nH]c(-c3ccco3)n2)cc1	20µM*	?	45µM*	?	11µM*	?	?
